Data reported in PubChem BioAssay (EPA / NIEHS).
“And” between values parts separate entries of the source, which are not always exact repeats. Equal entries are not always repeated. Records with an inconclusive call do not appear. The source made the active and inactive calls. The calls were made as follows, unless noted: active = hit-call score of the fitted dose curve at least 0.9, where 1 is the maximum; inactive = score below 0.9.

Experiments:
[1] = read-out: succinate dehydrogenase complex iron sulfur subunit B (SDHB), SDHB (gene 6390); test: LTEA_HepaRG_SDHB: Life Technologies and Expression Analysis (LTEA) Assay for succinate dehydrogenase complex iron sulfur subunit B (SDHB) using HepaRG (AID 2283528); details: mRNA level, 48 h; actives raise or lower the signal
Summary of the method: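 HepaRG, 48 h exposure, 8-pt half-log series from 100 uM in 0.5% DMSO, duplicates. Readout: SDHB mRNA by Fluidigm qRT-PCR vs housekeeping genes; bidirectional fit relative to DMSO.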

[2] = read-out: Signal transducer and activator of transcription 3 (Homo sapiens) (UniProt P40763); test: LTEA_HepaRG_STAT3: Life Technologies and Expression Analysis (LTEA) Assay for Signal transducer and activator of transcription (STAT3) using HepaRG (AID 2283529); details: mRNA level, 48 h; actives raise or lower the signal
Summary of the method: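 HepaRG, 48 h exposure, 8-pt half-log series (top 100 uM), 0.5% DMSO vehicle, duplicates. Readout: STAT3 transcript by Fluidigm qRT-PCR, housekeeping-normalized; bidirectional fit vs DMSO baseline.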

[3] = read-out: solute carrier (SLCO1B1), SLCO1B1 (gene 10599); test: LTEA_HepaRG_SLCO1B1: Life Technologies and Expression Analysis (LTEA) Assay for solute carrier (SLCO1B1) using HepaRG (AID 2283530); details: mRNA level, 48 h; actives raise or lower the signal
Summary of the method: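 Differentiated human HepaRG cells were exposed for 48 h in serum-free induction medium to eight half-log concentrations, top 100 uM, in 0.5% DMSO. SLCO1B1 mRNA was measured by qRT-PCR, normalized to ACTB, GAPDH and POLR2A, and fitted bidirectionally against DMSO.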

[4] = read-out: sulfotransferase 2A1 (SULT2A1), SULT2A1 (gene 6822); test: LTEA_HepaRG_SULT2A1: Life Technologies and Expression Analysis (LTEA) Assay for sulfotransferase 2A1 (SULT2A1) using HepaRG (AID 2283531); details: mRNA level, 48 h; actives raise or lower the signal
Summary of the method: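 HepaRG human liver cells, 48 h exposure in serum-free induction medium to 8 half-log concentrations topping at 100 µM (0.5% DMSO), duplicate wells. SULT2A1 mRNA measured by TaqMan qRT-PCR, normalized to ACTB/GAPDH/POLR2A; bidirectional fit against DMSO.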

[5] = read-out: Transforming Growth Factor (TGFA), TGFA (gene 7039); test: LTEA_HepaRG_TGFA: Life Technologies and Expression Analysis (LTEA) Assay for Transforming Growth Factor (TGFA) using HepaRG (AID 2283532); details: mRNA level, 48 h; actives raise or lower the signal
Summary of the method: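 qRT-PCR read-out of TGFA transcript, normalized to three housekeeping genes, fitted bidirectionally against 0.5% DMSO baseline. Human HepaRG cultures received chemicals for 48 h at eight half-log concentrations, top 100 uM.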

[6] = read-out: Transforming Growth Factor (TGFB1), TGFB1 (gene 7040); test: LTEA_HepaRG_TGFB1: Life Technologies and Expression Analysis (LTEA) Assay for Transforming Growth Factor (TGFB1) Transporter using HepaRG (AID 2283533); details: mRNA level, 48 h; actives raise or lower the signal
Summary of the method: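 Differentiated HepaRG cells exposed 48 hr in serum-free induction medium to eight half-log concentrations up to 100 uM (0.5% DMSO), duplicate; TGFB1 mRNA by TaqMan qRT-PCR normalised to ACTB, GAPDH, POLR2A; bidirectional fit against DMSO.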

TIMP1, TIMP1 (gene 7076) = test: LTEA_HepaRG_TIMP1: Life Technologies and Expression Analysis (LTEA) Assay for TIMP1 using HepaRG (AID 2283534); details: mRNA level, 48 h; actives raise or lower the signal
Summary of the method: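 Differentiated HepaRG cells exposed 48 h in serum-free induction medium, duplicates, eight half-log concentrations from 100 uM in 0.5% DMSO. TIMP1 mRNA by qRT-PCR normalized to ACTB, GAPDH, POLR2A; bidirectional fitting against DMSO.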

[7] = read-out: Tumor necrosis factor receptor 1 (TNFRSF1A), TNFRSF1A (gene 7132); test: LTEA_HepaRG_TNFRSF1A: Life Technologies and Expression Analysis (LTEA) Assay for Tumor necrosis factor receptor 1 (TNFRSF1A) using HepaRG (AID 2283535); details: mRNA level, 48 h; actives raise or lower the signal
Summary of the method: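 Differentiated HepaRG cells in serum-free induction medium, exposed 48 h in duplicate to 8 half-log concentrations up to 100 uM in 0.5% DMSO. TNFRSF1A mRNA by Fluidigm TaqMan qRT-PCR, normalized to ACTB, GAPDH, POLR2A; bidirectional fit.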

[8] = read-out: Thyroid Hormone Responsive (THRSP), THRSP (gene 7069); test: LTEA_HepaRG_THRSP: Life Technologies and Expression Analysis (LTEA) Assay for Thyroid Hormone Responsive (THRSP) using HepaRG (AID 2283536); details: mRNA level, 48 h; actives raise or lower the signal
Summary of the method: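 qRT-PCR read-out (Fluidigm TaqMan), housekeeping-normalized (ACTB/GAPDH/POLR2A). HepaRG, 48 h chemical exposure, 8-pt half-log series from 100 uM in 0.5% DMSO, duplicates. Bidirectional curve fit vs 0.5% DMSO baseline.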

[9] = read-out: Cellular tumor antigen p53 (Homo sapiens) (UniProt P04637); test: LTEA_HepaRG_TP53: Life Technologies and Expression Analysis (LTEA) Assay for Tumor Protein P53 (TP53) using HepaRG (AID 2283537); details: mRNA level, 48 h; actives raise or lower the signal
Summary of the method: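 HepaRG, 48 h exposure, top 100 uM, half-log 8-point, 0.5% DMSO vehicle, duplicates. Read: TP53 mRNA by TaqMan qRT-PCR, normalised to ACTB/GAPDH/POLR2A; bidirectional fit vs DMSO.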

[10] = read-out: X-box binding protein 1 (XBP1), XBP1 (gene 7494); test: LTEA_HepaRG_XBP1: Life Technologies and Expression Analysis (LTEA) Assay for X-box binding protein 1 (XBP1) using HepaRG (AID 2283540); details: mRNA level, 48 h; actives raise or lower the signal
Summary of the method: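 Differentiated human HepaRG cells in serum-free induction medium exposed 48 h in duplicate to eight half-log concentrations up to 100 uM in 0.5% DMSO. XBP1 mRNA measured by Fluidigm TaqMan qRT-PCR, normalized to ACTB, GAPDH, POLR2A; bidirectional fitting against DMSO.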

[11] = LTEA_HepaRG_LDH_cytotoxicity: Cytotoxicity Assessment in the Life Technologies and Expression Analysis (LTEA) Assay (AID 2283563; active = hit-call score of the fitted dose curve at least 0.9, where 1 is the maximum)
Summary of the method: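 Differentiated HepaRG cells in serum-free induction medium, exposed 48 h in duplicate to 8 half-log concentrations up to 100 uM in 0.5% DMSO. Cytotoxicity from LDH measured in spent medium, fit relative to DMSO.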

[12] = biological target: Cellular tumor antigen p53 (Homo sapiens) (UniProt P04637); test: TOX21_p53_BLA_p2_ratio: Tox21 HCT-116 p53 Agonism Beta-lactamase Assay, Ratio, Phase 2 (AID 2283592; active = hit-call score of the fitted dose curve at least 0.9, where 1 is the maximum)
Summary of the method: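 First, HCT116 reporter cells settle for 5 h at 37C. Next, DMSO compound solutions are pinned in (217-fold dilution) and left 16 h. Finally, CCF4-AM substrate is loaded 2 h at room temperature and the 460/530 nm ratio read.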

[13] = TOX21_p53_BLA_p3_viability: Viability Assessment in the Tox21 HCT-116 p53 Agonism Beta-lactamase Assay, Phase 3 (AID 2283593; active = hit-call score of the fitted dose curve at least 0.9, where 1 is the maximum;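 also: cells exposed to compound for 16 h before reading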)
Summary of the method: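 HCT116 cells, 4000/well, dosed 5 h after plating by pin transfer (217-fold dilution from DMSO stock) and incubated 16 h at 37C, 5% CO2. Viability read as ATP luminescence with CellTiter-Glo after 30 min at room temperature.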

[14] = TOX21_p53_BLA_p4_viability: Viability Assessment in the Tox21 HCT-116 p53 Agonism Beta-lactamase Assay, Phase 4 (AID 2283597; active = hit-call score of the fitted dose curve at least 0.9, where 1 is the maximum;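 also: hits lower the luminescence signal meaning cytotoxicity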)
Summary of the method: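 4000 HCT116 cells per well; 5 h attachment; compounds from DMSO, 217-fold dilution; 16 h at 37C. Then CCF4-AM, 2 h RT, followed by CellTiter-Glo, 30 min RT, luminescence. Decrease = cytotoxicity.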

[15] = TOX21_p53_BLA_p2_viability: Viability Assessment in the Tox21 HCT-116 p53 Agonism Beta-lactamase Assay, Phase 2 (AID 2283591; active = hit-call score of the fitted dose curve at least 0.9, where 1 is the maximum;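 also: compound exposure lasted 16 h at 37 °C; actives lower the ATP signal meaning cytotoxicity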)
Summary of the method: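 HCT116 p53-bla cells, 4000/well, dosed after 5 h plating (217-fold dilution of DMSO stocks) and incubated 16 h at 37C. Viability taken as cellular ATP by CellTiter-Glo luminescence after 30 min RT; signal loss marks cytotoxicity.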

[16] = biological target: Cellular tumor antigen p53 (Homo sapiens) (UniProt P04637); test: TOX21_p53_BLA_p3_ratio: Tox21 HCT-116 p53 Agonism Beta-lactamase Assay, Ratio, Phase 3 (AID 2283596; active = hit-call score of the fitted dose curve at least 0.9, where 1 is the maximum)
Summary of the method: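 Cells were seeded at 4000/well, rested 5 h at 37C, then dosed with DMSO compound solutions (217-fold dilution) for 16 h. CCF4-AM substrate was loaded for 2 h at room temperature, and the 460/530 nm emission ratio was fitted for gain of signal versus DMSO.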

[17] = ATG_XTT_Cytotoxicity: Cytotoxicity Assessment in the Attagene TRANS-FACTORIAL HepG2 Assay (AID 2283584; active = hit-call score of the fitted dose curve at least 0.9, where 1 is the maximum)
Summary of the method: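 HepG2 cells transiently transfected with GAL4-UAS multiple reporter units, dosed 24 h; cytotoxicity read by XTT as loss of signal versus DMSO baseline.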

[18] = read-out: UDP glucuronosyltransferase (UGT1A6), UGT1A6 (gene 54578); test: LTEA_HepaRG_UGT1A6: Life Technologies and Expression Analysis (LTEA) Assay for UDP glucuronosyltransferase (UGT1A6) using HepaRG (AID 2283539); details: mRNA level, 48 h; actives raise or lower the signal
Summary of the method: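 Differentiated HepaRG cells, ~100,000/well, were exposed for 48 h in serum-free induction medium with 0.5% DMSO to 8-point half-log series topping at 100 uM, in duplicate. mRNA measured by Fluidigm TaqMan qRT-PCR, normalized to ACTB, GAPDH and POLR2A.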

Measured: AC50

Chain of Cellular tumor antigen p53 (Homo sapiens) (P04637 whole entry, looked up): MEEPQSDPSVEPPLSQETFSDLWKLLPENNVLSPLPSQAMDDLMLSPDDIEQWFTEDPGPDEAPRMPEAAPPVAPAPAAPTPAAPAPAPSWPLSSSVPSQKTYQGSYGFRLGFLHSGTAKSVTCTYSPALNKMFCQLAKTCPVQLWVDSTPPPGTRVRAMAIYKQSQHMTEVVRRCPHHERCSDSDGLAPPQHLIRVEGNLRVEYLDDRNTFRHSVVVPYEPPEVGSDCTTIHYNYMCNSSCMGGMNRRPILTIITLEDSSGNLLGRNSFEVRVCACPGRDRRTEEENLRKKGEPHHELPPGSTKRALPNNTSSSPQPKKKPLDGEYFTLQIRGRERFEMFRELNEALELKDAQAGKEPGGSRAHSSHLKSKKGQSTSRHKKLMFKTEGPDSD
Chain of Signal transducer and activator of transcription 3 (Homo sapiens) (P40763 whole entry, looked up): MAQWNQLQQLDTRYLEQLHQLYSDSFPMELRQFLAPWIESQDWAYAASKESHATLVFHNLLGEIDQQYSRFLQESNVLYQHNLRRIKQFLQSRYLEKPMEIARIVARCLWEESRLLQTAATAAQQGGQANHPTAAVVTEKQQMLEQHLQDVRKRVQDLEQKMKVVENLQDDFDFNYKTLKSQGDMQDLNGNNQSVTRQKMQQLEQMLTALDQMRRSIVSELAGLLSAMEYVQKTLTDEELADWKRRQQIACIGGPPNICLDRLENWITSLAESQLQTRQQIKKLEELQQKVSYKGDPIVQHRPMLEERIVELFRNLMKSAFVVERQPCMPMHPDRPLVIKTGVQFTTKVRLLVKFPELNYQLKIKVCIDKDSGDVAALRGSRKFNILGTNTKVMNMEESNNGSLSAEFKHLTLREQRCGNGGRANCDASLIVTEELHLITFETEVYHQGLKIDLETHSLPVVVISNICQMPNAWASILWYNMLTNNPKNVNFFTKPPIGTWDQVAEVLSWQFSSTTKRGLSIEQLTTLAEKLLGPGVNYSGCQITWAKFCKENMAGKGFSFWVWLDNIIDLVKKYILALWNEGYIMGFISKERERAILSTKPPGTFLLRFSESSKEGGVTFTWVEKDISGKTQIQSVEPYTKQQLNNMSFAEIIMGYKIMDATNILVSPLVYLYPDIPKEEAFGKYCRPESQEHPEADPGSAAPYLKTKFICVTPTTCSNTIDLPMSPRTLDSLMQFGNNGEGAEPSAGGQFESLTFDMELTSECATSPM

CC(C)c1ccc(C(=O)N=C(N)N)cc1S(C)(=O)=O
active: [5] 555 nM | [6] 403 nM | [7] 337 nM | [8] 37200 nM | [9] 457 nM | [10] 288 nM
not listed: [15] | [16] | [17] | [18]
inactive: all other assays above

CCOc1ccc2c(c1)C(C)=CC(C)(C)N2
not listed: [17] | [18]
inactive: all other assays above

Oc1ccc2ccccc2c1N=Nc1ccccc1
active: [2] 16200 nM | [3] 11400 nM | [4] 4890 nM | TIMP1, TIMP1 (gene 7076) 10100 nM | [8] 2190 nM
not listed: [10] | [11] | [14] | [18]
inactive: all other assays above

COc1cccc2c1C(=O)c1c(O)c3c(c(O)c1C2=O)C[C@@](O)(C(=O)CO)C[C@@H]3O[C@H]1C[C@H](N)[C@H](O)[C@H](C)O1
active: [12] 98.2 nM and 390 nM | [16] 401 nM
inactive: [17] | [15] | [13]

Cc1cc(=O)[nH]c(=S)[nH]1
not listed: [10] | [17]
inactive: all other assays above
